# Pol beta inh: blocks human DNA polymerase beta activity. P06746. Pol beta primer extension/strand displacement, fluorescence kinetic. 340,000 compounds, 1.3% hits. Potency, µM (highest dose often 114 µM), usual class: inhibitors. AID 485314
#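 Kinetic readout of DNA synthesis with strand displacement by Pol beta. Compound and 10 nM enzyme sit 15 min at room temperature; 50 nM substrate starts the reaction, read immediately and at 10 min.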
# PI5P4Ka inh: inhibitors of human PI5P4K alpha | 330,000 compounds, 1.2% hits | AID 652105 | PI5P4Kalpha enzyme, ADP-Glo luminescence, 60 min; hits give low values | P48426 | max response, %; active means max response of -50% or lower; inconclusive means between -30% and -50%; inactive means -30% or higher; further: value at the top dose of about 77 µM
#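 Reactions run in 0.038 M HEPES pH 7.4, 0.28 mM EGTA, 0.1% CHAPS and 5% DMSO, with PI5P4Kalpha, substrate, compound and 5 microM ATP final, one hour at room temperature. Readout is ADP-Glo luminescence.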
# POLK inh: DNA polymerase kappa (human) inhibition | Q9UBT6 | purified Pol kappa, fluorescent DNA synthesis assay, 10 min | Potency, µM (series often up to 107 µM), usual class: inhibitors | 400,000 compounds, 0.53% hits
#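 Kinetic fluorescence readout at 0 and 10 min followed reaction start with substrate at 50 nM final. Beforehand, enzyme (10 nM Pol kappa) stood 15 min with compound at room temperature; buffer-only wells were negative controls.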
# Pol eta inh: inhibitors of human DNA polymerase eta. recombinant Pol eta, fluorescent DNA replication assay. 390,000 compounds, 1.2% hits. Potency, µM (series often up to 114 µM), usual class: inhibitors. AID 588591
# Target sequence (Q9Y253 whole entry, looked up): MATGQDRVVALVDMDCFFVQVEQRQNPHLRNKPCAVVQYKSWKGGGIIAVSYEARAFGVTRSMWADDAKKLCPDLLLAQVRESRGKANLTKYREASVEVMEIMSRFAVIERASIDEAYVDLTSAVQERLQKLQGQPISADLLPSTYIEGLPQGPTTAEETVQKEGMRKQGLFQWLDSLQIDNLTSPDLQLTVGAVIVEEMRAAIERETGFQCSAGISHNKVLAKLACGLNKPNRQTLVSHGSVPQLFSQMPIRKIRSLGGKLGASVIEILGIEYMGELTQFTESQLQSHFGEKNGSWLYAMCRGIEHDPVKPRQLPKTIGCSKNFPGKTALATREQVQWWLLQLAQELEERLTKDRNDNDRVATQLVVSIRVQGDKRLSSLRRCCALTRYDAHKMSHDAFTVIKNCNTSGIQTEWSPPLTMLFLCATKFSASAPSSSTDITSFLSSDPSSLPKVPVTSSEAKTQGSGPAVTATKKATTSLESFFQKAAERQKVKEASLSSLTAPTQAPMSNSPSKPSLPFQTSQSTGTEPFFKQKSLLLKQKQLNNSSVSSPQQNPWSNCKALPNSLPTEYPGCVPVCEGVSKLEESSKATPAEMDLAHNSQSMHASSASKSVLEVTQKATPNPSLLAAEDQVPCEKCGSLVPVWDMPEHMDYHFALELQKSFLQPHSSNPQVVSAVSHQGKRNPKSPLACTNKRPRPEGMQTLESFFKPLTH
#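 Fluorescent replication assay: 50 nM final substrate added after a 15 min room-temperature compound preincubation with 10 nM enzyme. Signal taken at 0 min and again at 10 min.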
# WRN helicase inh-1: WRN helicase (human) inhibition; Potency, µM (highest dose often 114 µM), most hits filed as inhibitors; WRN helicase unwinding, fluorescent forked duplex, kinetic; Q14191; 360,000 compounds, 0.46% hits; further: nearly all actives have a fitted effect of over 55% in size
#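 WRN at 20 nM final was preincubated with compound for 15 min at room temperature; reaction started with 100 nM forked duplex oligonucleotide carrying fluorophore and quencher plus 2 mM ATP (final). Unwinding followed kinetically by red fluorescence (ex 525/em 598 nm).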
# Pol iota inh: DNA polymerase iota (human) inhibition; Q9UNA4; Pol iota fluorescent replication assay, 10 min; Potency, µM (doses to about 115 µM), actives largely listed as inhibitors; 390,000 compounds, 1% hits
#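 Pol iota at 10 nM preincubated 15 min with compounds at room temperature; reaction started with fluorescent substrate, 50 nM final. Fluorescence read kinetically at 0 and 10 min; buffer-only wells as negative control.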
# WRN helicase inh-2: WRN helicase inhibition, cherry-pick retest. Potency, µM (highest dose often 57.1 µM), most hits filed as inhibitors. 610 compounds, 63% hits. shares compounds with WRN helicase inh-1. WRN helicase DNA unwinding, fluorescence kinetic. AID 720497; further: nearly all actives have a fitted effect of over 65% in size
# TO displacement: DNA binding via thiazole orange displacement; shares compounds with WRN helicase inh-1; thiazole orange DNA binding displacement, fluorescence; Potency, µM (highest dose often 57.1 µM), actives largely listed as inhibitors; 610 compounds, 10% hits; AID 720499;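 further: drop in dye fluorescence marks compound binding to DNA; nearly all actives have a fitted effect of over 60% in size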
# BLM helicase inh: BLM helicase inhibition, WRN selectivity check; shares compounds with WRN helicase inh-1; Recombinant BLM helicase DNA unwinding, red fluorescence; Potency, µM (titrated, usually from 57.1 µM), usual class: inhibitors; 610 compounds, 60% hits; AID 720503; further: nearly all actives have a fitted effect of over 60% in size
# ADP-Glo counter: counter-screen for PI5P4K inhibitors: ADP-Glo detection interference, no enzyme | shares compounds with PI5P4Ka inh | ADP-Glo detection counter-screen, luciferase luminescence, no enzyme | Potency, µM (titrated, usually from 76.9 µM), actives largely listed as inhibitors | 1,100 tested, under 10 active
# A number is an active result; - = inactive; ? = inconclusive; . = no result given; [ ] = remark or other dose. Only some compounds are listed: those with a hit (about 2.8% of all), similar ones and a draw of the others. Unless noted, the call rests on the fitted dose curve; in most records, active means well fitted curve in the direction sought with a large enough effect; inconclusive means small, poorly fitted or top-dose-only effect, or another doubt; inactive means no such curve, though single readings can be large; an effect the other way counts as inactive or inconclusive.
SMILES,Pol beta inh,PI5P4Ka inh,POLK inh,Pol eta inh,WRN helicase inh-1,Pol iota inh,WRN helicase inh-2,TO displacement,BLM helicase inh,others
Cc1nn(-c2ccccc2)c2nc(=O)n(-c3ccccc3)cc12,-,.,-,-,?,?,-,-,-,ADP-Glo counter=-
CCOc1ccccc1NC(=O)C(=O)c1cc(C)n(-c2cccc(C)c2C)c1C,-,.,-,-,.,-,.,.,.,
CCOc1ccc(/C=C/C(=O)Nc2sc3c(c2C(=O)OC)C(C(=O)OC)CC3)cc1 (stereo unspecified),-,.,-,50µM,.,?,-,-,?,
CC(C)(C)C(=O)N1CCN(c2nc3c(F)cccc3s2)CC1,-,.,-,-,.,-,.,.,.,
CC(=O)NCCn1c(SCc2ccccc2F)nc2ccccc2c1=O,-,.,-,-,-,-,.,.,.,
Cc1ccc(CNc2ncnc3ccc(-c4ccoc4C)cc23)o1,.,.,.,.,.,.,.,.,.,ADP-Glo counter=-
Fc1ccc(/C=C/c2ccc3ccccc3n2)cc1,.,.,?,.,.,-,.,.,.,
Cc1ccc(NC(=O)CC2SC(=O)N(c3ccccc3)C2=O)cc1 (stereo unspecified),-,-,-,-,?,-,.,.,.,
CCOC(=O)c1c(-c2ccc(F)cc2)csc1NC(=O)CN1C(=O)NC2(CCCCC2C)C1=O (stereo unspecified),?,-,?,?,?,?,-,-,-,
CC(C)C1Nc2c(O)cc(Cl)c([N+](=O)[O-])c2C2C=CCC21 (stereo unspecified),?,-,-,-,-[11.6 µM],?,.,.,.,
CCOc1ccccc1CNC(=O)CCCN1C(=O)COc2ccc(C)cc21,-,.,-,.,.,-,.,.,.,
CCOc1ccc(Nc2nc(-c3sc(N)nc3C)cs2)cc1,-,-,-,-,-,-,.,.,.,ADP-Glo counter=-
COc1ccc(S(=O)(=O)/N=C2/NC(=O)/C(=C\c3cc(OC)c(OC)cc3[N+](=O)[O-])S2)cc1,-,.,-,-,-,-,.,.,.,
Cc1c(NC(=O)NC(=O)c2ccc(F)cc2)c(=O)n(-c2ccccc2)n1C,-,-,-,-,-,-,.,.,.,
Nc1nccnc1C(=O)OCC(=O)c1ccc[nH]1,.,-,-,-,-,?,.,.,.,
O=C(O)C1C2C=CC(C2)C1C(=O)N1CCc2ccccc21 (stereo unspecified),-,-,-,-,-,-,.,.,.,
CC1Cc2ccccc2N1C(=O)CNc1cccc(S(=O)(=O)N2CCCC2)c1 (stereo unspecified),-,-66,-,-,?,-,.,.,.,ADP-Glo counter=-
CCC[n+]1c2ccccc2cc2ccccc21,-,-,-,-,?,?,3.04µM,1.71µM,7.64µM,
O=C(NCc1ccco1)c1ccc(S(=O)(=O)N2CCOCC2)cc1,35µM,-53,?,?,-,16µM,.,.,.,ADP-Glo counter=-
COCCNc1ccc(S(=O)(=O)N2CCCC2)cn1,-,-,-,-,-,-,.,.,.,
Cc1cc(NS(=O)(=O)c2ccc(NC(=O)/C=C/c3ccc(Br)cc3)cc2)no1,-,-,-,-,?,-,-,-,?,
C[C@H]1CN=C(Nc2ccccc2)N1CCCC1CCCCC1,-,-,-,-,-,-,.,.,.,ADP-Glo counter=-
C=C1C[C@@]23CC[C@H]4[C@@](C)(CCC[C@@]4(C)C(=O)O)[C@@H]2CC[C@]1(O)C3,.,.,-,.,.,.,.,.,.,
CCOc1cc(/C=C2\C(=O)ON=C2C)ccc1OCc1ccccc1,-,-,-,?,?,-,?,-,-,
CN1CCN(C(=S)C(=O)Nc2ccc(Br)cc2)CC1,-,-56,-,-,45µM,-,-,-,-,
SMILES,Pol beta inh,PI5P4Ka inh,POLK inh,Pol eta inh,WRN helicase inh-1,Pol iota inh,WRN helicase inh-2,TO displacement,BLM helicase inh,others
Cc1c(C(=O)NCC2CCCO2)oc2c(Cl)cccc12 (stereo unspecified),.,-,-,-,-,-,.,.,.,
Oc1ccc(Nc2ccc3ccccc3c2)cc1,.,?,-,-,?,?,-,?,?,
CCC1=Nc2cc(C(=O)O)ccc2Sc2ccccc21,-,-57,-,-,-,-,.,.,.,ADP-Glo counter=-
CC(C)[C@H]1COCCS(=O)(=O)N1Cc1ccccc1-c1cccc(Cl)c1,.,-,-,-,-,-,.,.,.,
Cc1ccnc2nc(C(=O)OCC(=O)NC3CCCC(C)C3C)nn12 (stereo unspecified),.,-,-,?,-,-,.,.,.,ADP-Glo counter=-
COC(=O)Nc1ccc(S(=O)(=O)N2CCC(C(=O)N3CCC(C)CC3)CC2)cc1,-,-80.0,-,-,-,-,.,.,.,ADP-Glo counter=-
Cc1ccc2c(C)nc(Nc3nc(CSc4nnc(C)s4)cc(=O)[nH]3)nc2c1,-,.,-,-,-,-,.,.,.,
Cc1ccc(CN(C)C(=O)CCc2nc3sc4c(c3c(=O)[nH]2)CCCC4)o1,25µM,?,-,22µM,?,18µM,?,-,?,
COc1ccc(NC(=O)/C(Cl)=C(/Cl)S(=O)(=O)Cc2ccccc2)cn1,-,-,-,?,12µM,?,?,-,-,
CC(=O)ON(C(C)=O)c1ccc(/C=C2\C=Cc3ccccc32)cc1,.,.,-,.,.,-,.,.,.,
Cc1sc(NC(=O)Cc2ccc3c(c2)OCO3)nc1-c1ccc2c(c1)CCN2C(=O)c1cccc(F)c1,-,-,-,-,-,-,.,.,.,
O=C(Oc1cccc2c(O)cccc12)c1ccco1,.,-54.1,-,-,-,?,.,.,.,ADP-Glo counter=-
CCS(=O)(=O)c1ncc(N(Cc2cccc(F)c2)Cc2ccco2)c(C(=O)Nc2ccccc2Cl)n1,-,.,-,-,.,-,.,.,.,
CC1=C(C)CS(=O)N(S(=O)(=O)c2ccccc2)C1 (stereo unspecified),-,.,-,-,39.8µM,?,-,-,-,
COc1ccc(NC(=O)CN(C)CC(=O)Nc2ccccc2SC)cc1,-,-,-,-,28.2µM,-,-,-,-,
COc1ccc(-c2csc(NC(=O)c3ccccc3F)c2C(=O)O)cc1,-,-51,-,-,-,-,.,.,.,ADP-Glo counter=-
COc1cccc(N2CCN(C(=O)c3ccc(CS(=O)c4ccccc4C)o3)CC2)c1 (stereo unspecified),-,-,-,-,-,-,.,.,.,ADP-Glo counter=-
C#CCOc1ccc(/C=C2/C(=O)ON=C2C)cc1Br,?,-,-,-,?,-,-,-,?,
